This note sets out measurements from PubChem BioAssay AID504466 (National Center for Advancing Translational Sciences (NCATS), 2011).

The whole screen tested about 330,000 compounds, of which about 4,200 (1.3%) were called active. Another 6% or so got no clear call; they are omitted. For the sample, actives were picked, then their nearest neighbours and some compounds at random. Values without a mark were called inactive. The call rests on the fitted dose curve; in most records, active means well fitted activation curve with a large enough effect; inconclusive means small, poorly fitted or top-dose-only effect; inactive means no such curve, though single readings can be large or run the other way.
Potency means the concentration at half of the fitted maximal effect.

A short description of the test: qHTS screen for small molecules that induce genotoxicity in human embryonic kidney (HEK293T) cells expressing luciferase-tagged ELG1. Further: nearly all actives have a fitted effect of over 60% in size. On activity change, positive = activation: % of control where 0% means no effect. The following applies: HEK293T ELG1-luciferase reporter, luminescence, 16 h; series mostly up to 46 µM; activity change, positive = activation: at the top concentration. From the text:
NIH Molecular Libraries Probe Production Network [MLPCN] NIH Chemical Genomics Center [NCGC] MLPCN Grant: 1 R03 MH092164-01 Assay Provider: Kyungjae Myung, NHGRI, NIH Keywords: MLPCN, qHTS, NCGC, genotoxicity, cancer Assay Overview: Cancer cells divide rapidly compared to normal cells in the body. During cell division, cancer cells need to duplicate their genome by DNA replication. The failure of genome duplication leads to cancer cells' death. Therefore, inhibitors of DNA replication could specifically kill cancer cells. Based on this concept, many chemotherapeutic agents were developed and have been used to treat cancer patients. However, there are a limited number of agents available in the clinical setting, and some of those that do exist have low efficacy and severe side effects. Therefore, if we can find the compounds that effectively block DNA replication either by directly damaging DNA or by inhibiting other cellular mechanisms, the options for cancer treatment will be broadened. With this in mind, we developed a quantitative high-throughput ELG1-luciferase reporter gene assay. Since the level of human ELG1 protein is enhanced in response to genetic stresses, increases in luciferase activity can be used to identify compounds that cause genetic stress.
Assay Protocol Summary: For genotoxicity screening, 2,000 cells in 5 uL/well were dispensed into white, solid-bottom 1536-well plates using a solenoid-based dispenser. Following transfer of 23 nL compound or DMSO vehicle by a pin tool, the plates were incubated 16 hr at 37 °C and 5% CO2. 5 ul ONE-Glo (Promega) was then added to each plate and following a 30 min incubation at room temperature, luciferase activity was quantified on a ViewLux CCD-based plate reader.
Take `CC(=O)Nc1ccc(S(=O)(=O)Nc2cccc(NC(=O)C(C)(C)C)c2)cc1`: the “activity change, positive = activation” value was -2.67%. Still for that read-out and setting: under `Cc1ccc(C(=O)Nc2ccccc2-c2ccccc2)cc1S(=O)(=O)Nc1ccccc1` stands -9.23%; under `CN(c1ccccc1)S(=O)(=O)c1ccc(C(=O)NCCc2ccccc2)cc1`, 13.5%. With `COc1cccc(NC(=O)COc2cccnc2[N+](=O)[O-])c1`, the “activity change, positive = activation” value was 14.2%.

As to `CC(C)(C)OC(=O)C[C@@H]1C/C=C\C[C@@H](CC(=O)NCCO)C(=O)N[C@H](Cc2c[nH]c3ccccc23)COC1=O`, the “activity change, positive = activation” value was 0.381%. On to `O=C1CCC/C=C/C[C@@H](CC(=O)N(CCO)Cc2ccccc2)C(=O)NC[C@H](c2ccccc2)O1`, for which the “activity change, positive = activation” value is 3.07%. Turning to `Cc1ccc(-c2noc(-c3ccccc3C(=O)NCC3CCCO3)n2)cc1` (stereo not given), the “activity change, positive = activation” value is -1.12%.

As to `Oc1ccc(/C=N/Nc2ccc(C(F)(F)F)cn2)cc1O`, the Potency was 20.6 µM (active).

On to `CCSc1ccccc1C(=O)Nc1ccc2c(c1)OCO2`, for which the “activity change, positive = activation” value is 7.6%. As to `CN(C)C(=O)CCc1ccc2c3c([nH]c2c1)[C@]1(C)[C@@H](C(=O)N2CCOCC2)C[C@H](CC(=O)NCCc2ccccn2)C(=O)N1CC3`, the “activity change, positive = activation” value is 9.82%. On to `COc1cc(N=Cc2c(O)[nH]c3ccccc23)cc(OC)c1OC`, for which the “activity change, positive = activation” value is 0.123%. Turning to `O=C(Nc1nc2cc3c(cc2s1)OCCO3)c1cccc(S(=O)(=O)N2CCOCC2)c1`, the “activity change, positive = activation” value was -16.4%.

Regarding `Cc1oc(-c2ccccc2F)nc1CS(=O)CC(=O)NCCN1CCCCC1C` (stereo not given), the “activity change, positive = activation” value is -1.89%. On the same count and under the same terms, under `COc1ccccc1OCCCC(=O)Nc1ccc2c(c1)OCCO2` stands 4.27%. In the case of `Cc1cccc(C)c1Nc1nnc(SCC(=O)NCCCN2CCCC2=O)s1`, the “activity change, positive = activation” value is -2.8%.

For `N#Cc1cc([N+](=O)[O-])ccc1NC(=O)COC(=O)c1cnccn1`, the “activity change, positive = activation” value was -4.95%.

As for `COc1ccc(Br)cc1C(=O)NC(=S)Nc1cc(-c2nc3ccccc3[nH]2)ccc1C`, the “activity change, positive = activation” value was 0.519%. Consider `COc1ccccc1CSc1nc2ccccc2[nH]1`, for which the Potency was 23.1 µM (active).

As for `CC(=O)c1sc(N/N=C\c2ccc(C)cc2)nc1C`, the Potency was 18.4 µM (active). Consider `CC(=O)Nc1ccc(S(=O)(=O)NCC(=O)OCC(=O)c2ccc[nH]2)cc1`, for which the “activity change, positive = activation” value was 0.0742%.

In the case of `O=C(Nn1cnc2ccccc2c1=O)c1ccccc1`, the “activity change, positive = activation” value was 2.68%. For `CC(OC(=O)c1ccc(Cl)cc1O)C(=O)NCCC1=CCCCC1` (stereo not given), the “activity change, positive = activation” value was -1.69%. Same read-out and setting: to `c1coc(CNc2ncnc3ccccc23)c1` belongs -10.6%. As to `Cc1occc1C(=O)Nc1cccc(Cn2cccn2)c1`, the “activity change, positive = activation” value was 4.11%. For the molecule `Clc1ccc2nc(CSc3ccccc3)cn2c1`, the Potency is 0.82 µM (active). As for `O=C(Nc1cc(S(=O)(=O)Nc2ccc(Cl)cc2)ccc1O)c1ccc(F)cc1F`, the “activity change, positive = activation” value is -5.16%. Turning to `C/C(=N\NC(=O)c1ccccc1F)c1ccccn1`, the Potency was 3.66 µM (active). For the molecule `O=C(Cn1c(=S)nc2ccccn21)N1CCc2ccccc2C1`, the Potency is 20.6 µM (active). For `Cc1ccc(-c2noc(CSc3nnc(-c4ccccc4)n3C)n2)cc1`, the “activity change, positive = activation” value is -5.8%. On the same count and under the same terms, to `C[C@@H]1CN([C@@H](C)CO)C(=O)c2cc(NC(=O)C3CC3)ccc2O[C@H]1CN(C)C` belongs 3.36%. With `CC(C)(C)NC(=O)NC(=O)COC(=O)Cc1ccc(Cl)cc1Cl`, the “activity change, positive = activation” value is -0.247%. Regarding `CCOC(=O)CSc1nnc(NC(=O)c2cccc(S(=O)(=O)N3CCCC3)c2)s1`, the “activity change, positive = activation” value is -2.46%. With `CCN(CC)C(=O)[C@H]1CC(CC(=O)NCc2ccco2)C(=O)N2CCc3c([nH]c4ccccc34)[C@]12C` (stereo not given in full), the “activity change, positive = activation” value was 0.825%.

For `CC(=O)c1c(OCC(=O)N(C)C2CCCCC2)ccc2c(C)cc(=O)oc12`, the “activity change, positive = activation” value is 3.2%. Turning to `CC(C)N(C(=O)[C@H]1C[C@H](CC(=O)NC(C)(C)C)C(=O)N2CCc3c([nH]c4ccc(Cl)cc34)[C@]12C)C(C)C`, the “activity change, positive = activation” value is -3.2%. On the same count and under the same terms, to `Cc1ccccc1SCC(=O)OCC(=O)N1CC(=O)Nc2ccccc21` belongs 0.23%; to `c1ccc2c(CCN3CCNC[C@H]3Cc3cccc4ccccc34)cccc2c1`, 0.671%. Consider `COc1ccccc1OCC(=O)OCc1cc(-c2ccco2)on1`, for which the “activity change, positive = activation” value was -0.824%. Consider `CCN(c1ccccc1)S(=O)(=O)c1ccc(C(=O)Nc2ccccc2OC)cc1`, for which the “activity change, positive = activation” value was -6.55%. Consider `Cc1cccc(-n2ncc3c(N4CCc5ccccc54)ncnc32)c1`, for which the Potency was 2.59 µM (active). Take `CN(CCc1ccccc1)C(=O)c1cccc(NC(=O)Cc2ccc([N+](=O)[O-])cc2)c1`: the “activity change, positive = activation” value was -4.52%. Regarding `Cc1ccc(-c2noc(CSc3nnc(-c4ccncc4)n3-c3ccc(F)cc3)n2)cc1`, the “activity change, positive = activation” value was -16.5%. As for `CC1(C)C[C@H]2C3=CCC4[C@@]5(C)CC[C@H](O)[C@](C)(CO)C5CC[C@@]4(C)[C@]3(C)C[C@@H](O)[C@@]2(CO)[C@@H](O)[C@@H]1O` (stereo not given in full), the “activity change, positive = activation” value is 1.48%. With `CC(C)CC1(C)NC(=O)N(CC(=O)Nc2ccc3c(c2)OCCO3)C1=O` (stereo not given), the “activity change, positive = activation” value is -0.422%.

With `COc1cc2c(-c3ccc4c(c3)OCO4)c(-c3ccsc3)oc(=O)c2cc1OC`, the “activity change, positive = activation” value is 0.908%.

Turning to `CN(c1ccccc1)S(=O)(=O)c1ccc(C(=O)N2CCN(c3ccccc3Cl)CC2)cc1`, the “activity change, positive = activation” value was -2.82%. Regarding `COc1ccc(S(=O)(=O)N2CCN(c3cnccn3)CC2)cc1`, the “activity change, positive = activation” value is 1.44%.

Turning to `O=C(c1cnn2ccccc12)N1CCc2ccccc21`, the Potency is 4.11 µM (active). For the molecule `CC1CCN(c2oc(-c3ccccc3F)nc2C#N)CC1`, the Potency is 16.4 µM (active). For `O=C(Nc1ccon1)c1sc2ccccc2c1Cl`, the Potency was 13 µM (active).
